Results filed as inconclusive are left out. Values without a mark were called inactive. The source made the active and inactive calls. The call rests on the fitted dose curve; in most records, active means well fitted inhibition curve with a large enough effect; inconclusive means small, poorly fitted or top-dose-only effect; inactive means no such curve, though single readings can be large or run the other way.
Experiment: Counterscreen qHTS for Identification of Calcium Integrin Binding Protein 1 (CIB1) Competitor
Conditions: series mostly up to 114 µM; activity, negative = inhibition: at the top concentration
Summary of the method: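 Counterscreen FP assay: CIB1-GST 1 uM in 5 mM HEPES pH 7.4, 125 mM NaCl, 5 mM CaCl2, 0.01% Tween20, with compounds up to 114 uM for 15 min, then 100 nM FITC-labelled scrambled peptide, 15 min, polarization read ex 480/em 540.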
On the % scale 0 is the no-effect control and ±100 the full control effect; potency means the concentration at half of the fitted maximal effect.

SMILES | activity, negative = inhibition | Potency
O=[S+]([O-])(Nc1nccs1)c1ccc(NCc2cc(F)cc(Cl)c2O)cc1 | -11% | 
O=[S+]([O-])(Nc1nccs1)c1ccc(NCc2cc(Cl)cc(Br)c2O)cc1 | 2.31% | 
C[C@@H](NCc1cc2ccccc2[nH]1)c1cccc2ccccc12 | -14.1% | 
O=C(O)c1ccc(O)c2ncc(-c3n[nH]nc3-c3ccccc3)cc12 |  | inactive
Cc1ccc(C(=O)NC(c2ccco2)c2cc(Cl)c3cccnc3c2O)cc1 (stereo not given) | 37.6% | 
COc1ccc2nc(S(=O)Cc3ncc(C)c(OC)c3C)[nH]c2c1 (stereo not given) | -29% | 
CCc1oc2ccccc2c1C(=O)c1cc(I)c(O)c(I)c1 |  | 100 µM (active)
CCOC(=O)c1nnc(N[S+](=O)([O-])c2ccc(NC(=O)Cc3ccc(Cl)c(Cl)c3)cc2)s1 | 47.7% | 
Oc1cccc2c(-c3nn[nH]n3)ccnc12 | -28.8% | 
COc1cc(C(=O)NS(=O)(=O)c2ccccc2C)ccc1Cc1cn(C)c2ccc(NC(=O)OC3CCCC3)cc12 | 37.6% | 
CC1CCC2(C1)N=C(Nc1nc3ccccc3o1)NC1=C2C(=O)CCC1 (stereo not given) | 3.07% | 
O=C1CCCC2=C1C1(CCCOC1)N=C(Nc1nc3ccccc3o1)N2 (stereo not given) | -6.27% | 
Cc1cc(=O)oc2cc(SC3=NS(=O)(=O)c4ccccc43)ccc12 | -9.31% | 
C[n+]1cc2c3c(ccc2c2ccc4cc5c(cc4c21)OCO5)OCO3 | 0.97% [at 57.1 µM] | 
O=C(NC(c1ccco1)c1cc(Cl)c2cccnc2c1O)c1cccs1 (stereo not given) | 82.3% | 

From PubChem BioAssay AID1508619 (National Center for Advancing Translational Sciences (NCATS), 2020)
